Source: PubChem BioAssay AID651814 (National Center for Advancing Translational Sciences (NCATS), 2012)
In all, about 2,100 compounds went through this assay and about 590 (28%) were called active. Inconclusive results (about 42%) are left out. Some of the results follow. Unmarked numbers belong to inactive results. The call rests on the fitted dose curve; in most records, active means well fitted inhibition curve with a large enough effect; inconclusive means small, poorly fitted or top-dose-only effect; inactive means flat fitted curve, though single readings scatter.

target: DNA dC->dU-editing enzyme APOBEC-3F (Homo sapiens) (UniProt Q8IUX4); assay: qHTS for inhibitors of Vif-A3F interactions: Cherry picks; details: HeLa A3F-eYFP + Vif (tagged APOBEC3F with the HIV-1 protein that degrades it), eYFP fluorescence, 24 h; further: nearly all actives have a fitted effect of over 70% in size;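 on max response: % of control where 0% means no effect; active compounds raise eYFP fluorescence by blocking Vif-driven A3F loss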
Method in brief: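 HeLa cells stably expressing A3F-eYFP plus Vif, cultured overnight, then exposed to compounds at several concentrations for 24 h at 37 deg C. Reduced Vif-driven degradation read as rising eYFP fluorescence (488 nm ex/500-530 nm em) by laser-scanning cytometry; MG132 as positive control.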
Potency means the concentration at half of the fitted maximal effect.

Sequence of DNA dC->dU-editing enzyme APOBEC-3F (Homo sapiens) (Q8IUX4 whole entry, looked up): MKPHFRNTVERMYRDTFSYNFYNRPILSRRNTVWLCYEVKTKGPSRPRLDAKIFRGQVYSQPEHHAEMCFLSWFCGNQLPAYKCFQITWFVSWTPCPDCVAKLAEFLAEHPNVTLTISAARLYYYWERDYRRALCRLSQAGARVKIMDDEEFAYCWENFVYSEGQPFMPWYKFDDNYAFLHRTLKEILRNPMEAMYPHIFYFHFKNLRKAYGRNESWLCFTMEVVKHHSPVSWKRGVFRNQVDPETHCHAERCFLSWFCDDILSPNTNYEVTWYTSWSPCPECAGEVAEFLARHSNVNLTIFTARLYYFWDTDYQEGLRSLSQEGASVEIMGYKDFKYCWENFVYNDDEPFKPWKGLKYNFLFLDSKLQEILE

Structure (SMILES) | max response [%] | Potency
Cc1ccc(N=Cc2c(O)n(-c3nccs3)c(=O)c3ccccc23)c(C)c1 | -4.13 | –
COC(=O)c1cc(NC(=O)c2ccccc2)c(=O)oc1/C=C/Nc1ccc(Oc2ccccc2)cc1 | -22 | –
O=C(NN(c1ccccc1)c1ccccc1)c1ccc([N+](=O)[O-])o1 | -20.2 | –
Nc1c(C(=O)C2CC2)sc2nc(-c3cccs3)cc(C(F)(F)F)c12 | – | 1.64 µM (active)
Cc1ccc2nc(/C(C#N)=C/c3ccc(-c4ccccc4C(=O)O)o3)[nH]c2c1 | -7.06 | –
CCN(CC)c1nc2cc(OC)ccc2cc1C#N | -15.5 | –
CCOc1cc(C)nc(NCc2ccccc2)n1 | -21.9 | –
COc1ccc2cc(C(=O)C3CCCN(Cc4ccccn4)C3)ccc2c1 (stereo unspecified) | 1.49 | –
COC(=O)Cn1c(C)c(/C=C/c2cc[n+](C)cc2)c2ccccc21 | – | 18.4 µM (active)
CCCCCCn1c(=O)[nH]c2nc3cc(N)ccc3nc2c1=O | -0.0141 | –
CC(NC1=CC(=O)c2cccnc2C1=O)C(O)c1ccccc1 (stereo unspecified) | -27.2 | –
COc1ccc(C(=O)c2sc3nc4c(c(C(F)(F)F)c3c2N)CN(C(C)=O)CC4)cc1OC | – | 23.1 µM (active)
O=C1CC(c2ccccc2)Cc2[nH]c(=O)c(-c3nc(-c4cccc(Cl)c4)cs3)cc21 (stereo unspecified) | – | 4.11 µM (active)
N#CC(=Cc1ccccn1)c1nc(-c2ccc(Cl)cc2)cs1 | – | 15.8 µM (active)
COc1ccc2c(C)cc(SCC#N)nc2c1 | – | 20.6 µM (active)
CCn1c2ccccc2c2cc(NC(=O)c3ccc(=O)oc3)ccc21 | -28.9 | –
CCN1CCc2c(sc(NC(=O)c3ccc(S(=O)(=O)N(CC)c4ccccc4)cc3)c2C(N)=O)C1 | – | 9.94 µM (active)
CCCCOc1ccc(/C=C/C2=CC(C)(C)NC(=S)N2)cc1OCC | -3.97 | –
CN(C)c1ccc(/C=C2\Cc3ccccc3C2=O)cc1 | – | 5.17 µM (active)
COc1ccc(-c2nc3c4ccccc4ccn3c2Cc2ccsc2)cc1OC | -2.92 | –
N#Cc1ccccc1NC(=O)CSc1nc(-c2ccccc2)cc(C(F)(F)F)c1C#N | -28.7 | –
CCOc1cc(N(CC)CC)ccc1/C=C(/C#N)c1nc2ccccc2[nH]1 | – | 1.46 µM (active)
COc1ccc(/C=c2\s/c(=C/C(=O)c3ccc(C)cc3)[nH]c2=O)c(OC)c1 | – | 18.4 µM (active)
Cc1cc2nc(SCCOC(=O)Nc3cccc(Cl)c3)nc(C)c2cc1C | 3.73 | –
CCN(CC)c1ccc(NC(=O)CSc2nc(C3CC3)nc3ccccc23)cc1C | -22.1 | –
CCS(=O)(=O)N1CCc2cc(C(=O)N3CCN(c4cccc(C(F)(F)F)c4)CC3)ccc21 | -12.8 | –
